In PubChem BioAssay (NCATS) one finds Potency and viability data, which are given here for 8 molecules.

Results filed as inconclusive are left out. A number with no mark means an inactive call. Calls of active or inactive are those of the source. Calls come from the whole dose curve; as a rule, active = well fitted curve in the direction sought with a large enough effect; inconclusive = small, poorly fitted or top-dose-only effect, or another doubt; inactive = no such curve, though single readings can be large; an effect the other way counts as inactive or inconclusive.

Assay [1] concerns the target Aldehyde dehydrogenase, mitochondrial (Homo sapiens) (UniProt P05091). Kind of assay: qHTS for Inhibitors of the Aldehyde Dehydrogenase Family (ALDH2) Primary screen (AID 2061308).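 Note: plate controls were vehicle for no effect and reference inhibitor for full effect; nearly all actives have a fitted effect of over 55% in size.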
For assay [2], the target named is Retinaldehyde dehydrogenase 3 (Homo sapiens) (UniProt P47895). In words: qHTS for Inhibitors of the Aldehyde Dehydrogenase Family (ALDH1A3) Primary screen (AID 2061315).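 Note: plate controls were DMSO vehicle for no effect and reference inhibitor for full effect.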 Background: In qHTS, concentration-response curves come from the screen itself.
A short description of assay [3]: BET inhibitor-based combinations targeting novel dependencies in MECOM-rearranged (r) AML: SET-2 cell line (AID 2202231).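 For viability: plate controls were DMSO treated cells for no effect and wells without cells for full effect.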 Note: nearly all actives have a fitted effect of over 35% in size. Note: potency is the fitted concentration of half-maximal effect. To be noted: SET-2 AML cells viability, CellTiter-Glo luminescence, 48 h; viability: active compounds read low, concentration not given here. Put shortly: (§1)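 Readout: CellTiter-Glo luminescence. Exposure: 48 h, 11 concentrations, 500 cells/well. Metric: AUC and within-line Z-AUC after DMSO/empty-well normalization.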

Assay [4] is described as follows: BET inhibitor-based combinations targeting novel dependencies in MECOM-rearranged (r) AML: OCI-AML3 cell line (AID 2202232). Note: nearly all actives have a fitted effect of over 35% in size. Note: potency is the fitted concentration of half-maximal effect. To be noted: Potency: OCI-AML3 viability. The method in brief: as §1
Assay [5] can be described thus: BET inhibitor-based combinations targeting novel dependencies in MECOM-rearranged (r) AML: HNT-34 cell line (AID 2202234). Note: nearly all actives have a fitted effect of over 35% in size. Note: potency is the fitted concentration of half-maximal effect. The method in brief:
(§2)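 Seeding density was 500 cells/well, and drug exposure lasted 48 hr under standard culture conditions. Read-out used CellTiter-Glo reagent with a 15 min room-temperature incubation before luminescence measurement; AUC and Z-AUC summarize the normalized responses.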

Assay [6] in a line: BET inhibitor-based combinations targeting novel dependencies in MECOM-rearranged (r) AML: UCSD-AML1 cell line (AID 2202235). Note: potency is the fitted concentration of half-maximal effect; nearly all actives have a fitted effect of over 40% in size. Put shortly:
as §2

A short description of assay [7]: BET inhibitor-based combinations targeting novel dependencies in MECOM-rearranged (r) AML: MV-4-11 cell line (AID 2202233). Note: nearly all actives have a fitted effect of over 45% in size. Note: potency is the fitted concentration of half-maximal effect. The method in brief: as §2
A short description of assay [8]: BET inhibitor-based combinations targeting novel dependencies in MECOM-rearranged (r) AML: AML-194 cell line (AID 2202237; note: nearly all actives have a fitted effect of over 40% in size; note: potency is the fitted concentration of half-maximal effect). Put shortly:
as §1

With `C#C[C@]1(O)CC[C@H]2[C@@H]3CC[C@H]4Cc5nc6nc7ccccc7n6cc5C[C@]4(C)[C@H]3CC[C@@]21C`, the Potency result in assay [1] and in assay [2] was “inactive” in each case.
As to `CCOc1ccc(CCNC(=O)c2cc3ccncc3n2Cc2cccc(C)c2)cc1OCC`, the Potency result in assay [1] and in assay [2] was “inactive” throughout.
With `CC(C)(O)/C=C/C(=O)[C@](C)(O)[C@H]1[C@H](O)C[C@@]2(C)[C@@H]3CC=C4[C@@H](C[C@H](O)C(=O)C4(C)C)[C@]3(C)C(=O)C[C@]12C`, the Potency entry in assay [1] and in assay [2] was “inactive” throughout.
`CO[C@@H]1[C@H](O)[C@@H](O[C@@H]2C[C@H]3CC[C@@H]4C(CC[C@]5(C)[C@@H](C6=CC(=O)OC6)CC[C@]45O)[C@@]3(C)[C@H](O)C2)O[C@H](C)[C@@H]1O[C@@H]1O[C@H](CO)[C@@H](O)[C@H](O)[C@H]1O` (stereo not given in full): the Potency result in assay [1] and in assay [2] was “inactive” in each case.
For `C=C(CO)C(=O)O[C@H]1CC(=C)[C@@H]2C[C@H](O)C(=C)[C@@H]2[C@H]2OC(=O)C(=C)[C@@H]21`, the Potency result in assay [1] and in assay [2] was “inactive” each time.
With `C[C@@]12OC(=O)[C@]1([C@@H](O)[C@@H]1C=CCCC1)NC(=O)[C@@H]2CCCl`, the Potency in assay [3] is 26.3 nM (active); in assay [4] it was 20.9 nM (active); in assay [5], 37.2 nM (active); in assay [6], 33.2 nM (active).
As to `C[C@@H]1C[C@@H]([C@H](O)CC2CC(=O)NC(=O)C2)C(=O)[C@@H](C)C1`, the Potency in assay [3] is 296 nM (active); in assay [4], 1660 nM (active); in assay [7], 525 nM (active); in assay [5] it was 263 nM (active); in assay [6], 263 nM (active); in assay [8], 833 nM (active).
The term viability denotes a read-out of living cells in per cent, often relative to untreated cells. `CN(C)[C@@H]1C(=O)C(C(N)=O)=C(O)[C@@]2(O)C(=O)C3=C(O)c4c(O)cccc4[C@@](C)(O)[C@H]3[C@H](O)[C@@H]12`: in assay [3], the viability is 103%. Moreover, the Potency entry in assay [4], in assay [7], in assay [5] and in assay [8] was “inactive” throughout.
